Assay outcomes (PubChem BioAssay)
HCMV antiviral = qHTS Assay for inhibitors of the human cytomegalovirus (HCMV). hit rate 4.5% among 410,000. HFF cells, HCMV-luciferase reporter, 72 h; active compounds read low. activity change, negative = inhibition, % at 57.5 µM; in the data active = activity change below about -60%; inconclusive = no clear call, values can overlap the other calls; inactive = above about -39%
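Compounds were evaluated in HFFs infected with an HCMV luciferase reporter virus (MOI 1 PFU/cell). Luciferase in lysates collected 72 h post infection served as the replication measure.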
HCV inh = qHTS Assay for Inhibitors of Hepatitis C Virus (HCV); Huh7.5.1 HCVcc-Cre infection, luciferase reporter, 44 h; Potency, µM (doses to about 41.8 µM), most hits filed as inhibitors; hit rate 3.4% among 340,000; active = well fitted inhibition curve with a large enough effect; inconclusive = small, poorly fitted or top-dose-only effect, or another doubt; inactive = no such curve, though single readings can be large or run the other way
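1,000 cells/well; 4 h culture; + compound; + HCVcc-Cre (~0.5 moi); 44 h; luciferase substrate, RT 15 min; read 15 sec.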
Marburg entry inh = qHTS for inhibitors of binding or entry into cells for Marburg Virus; Marburg virus pseudotyped entry inhibition, cell reporter; Potency, µM (top dose mostly 37.8 µM), usual class: inhibitors; hit rate 1.8% among 300,000; AID 540276, 2011; calls by dose curve; tested in HEK293 cells
Lassa entry inh = qHTS for Inhibitors of binding or entry into cells for Lassa Virus; Lassa virus pseudotype entry inhibition, cell reporter; Potency, µM (series often up to 37.9 µM), most hits filed as inhibitors; AID 540256, 2011; hit rate 1.2% among 300,000; calls by dose curve; tested in HEK293 cells; also: nearly all actives have a fitted effect of over 50% in size
FMDV inh = High Throughput Screening for Foot and Mouth Disease Virus Antivirals. FMDV antiviral cell-based qHTS. Potency, µM (titrated, usually from 57.9 µM), hits mostly inhibitors. hit rate 1.2% among 410,000. AID 1159524, 2015; calls by dose curve; tested in HEK293T cells; also: read-out not given here; nearly all actives have a fitted effect of over 45% in size
Large screens that a line does not name were inactive. Hits are enriched below; roughly 7.9% of the tested compounds scored in any of these assays.

COc1ccc(OCC(O)Cn2c(=N)n(Cc3ccccc3)c3ccccc32)cc1 (centres undefined)	HCV inh 10µM, Marburg entry inh 4.11µM, Lassa entry inh inconclusive, FMDV inh inconclusive
Cc1nn(-c2ccc(NC(=O)c3ccncc3)cc2)c(C)c1Cl	HCMV antiviral -91, HCV inh 3.2µM, Marburg entry inh inconclusive, Lassa entry inh inconclusive, FMDV inh 18µM
CCCCN(CC)CCNC(=O)c1cc2c(=O)n(C)c3ccccc3c2s1	HCV inh inconclusive, Marburg entry inh 7.9µM, Lassa entry inh inconclusive
CCOC(=O)c1c(NC(=O)CSc2nnc(-c3c[nH]c4ccccc34)n2CCOC)sc2c1CCCC2	HCMV antiviral inconclusive, HCV inh 11µM, Lassa entry inh inconclusive
CC(C)(C)NC(=O)C(c1ccc(-c2ccccc2)cc1)N(C[C@H]1CC[C@@H]([C@@H]2CC[C@H](CO)O2)O1)C(=O)c1ccc(C(C)(C)C)cc1 (some centres undefined)	HCMV antiviral -101, HCV inh inconclusive (no result: Marburg entry inh, Lassa entry inh)
FC(F)(F)c1ccccc1NC1=NCCCS1	HCMV antiviral -63
N=c1ccn(CC(=O)c2ccc(-c3ccccc3)cc2)cc1	HCMV antiviral -76, HCV inh 0.89µM, Marburg entry inh inconclusive, Lassa entry inh inconclusive, FMDV inh inconclusive
O=C(CC1N=C2c3ccccc3N=C(SCC(=O)Nc3ccc(F)cc3)N2C1=O)NCc1cccs1 (centres undefined)	none (no result: HCV inh, Marburg entry inh)
C[C@H]1CN=C(Nc2ccccc2)N1CC1CCCCCC1	HCMV antiviral inconclusive (no result: Marburg entry inh, Lassa entry inh)
COC(OC)c1ccnc(-c2ccc(OC(C)=O)cc2)n1	HCMV antiviral -82.9
O=C(NC1C/C(=N/O)c2cc3c(cc21)OCO3)C(F)(F)F (centres undefined)	none
O=C(Nc1ccc(Nc2ccccc2)cc1)N1CCOCC1	HCMV antiviral -63
O=C(C1CCN(CCCc2ccccc2)CC1)N(CCc1ccccc1)Cc1ccccc1	HCV inh inconclusive, Marburg entry inh inconclusive, Lassa entry inh 11µM
Cc1ccc(N(CCC(=O)O)S(=O)(=O)c2ccccc2)cc1	Marburg entry inh inconclusive
CC1=C(C(=O)Nc2cccc(C(=O)NC(C)C)c2)SCCO1	none
Cn1c(-c2ccncc2)nc2cc(C(=O)N3CCCC3c3nccs3)cc(NC(=O)C3CCC3)c21 (centres undefined)	none (no result: HCMV antiviral, HCV inh, Marburg entry inh, Lassa entry inh)
Cc1ccc2nc(CSc3nnc(-c4ccco4)o3)cc(=O)n2c1	none
COc1cc2c(cc1[N+](=O)[O-])-c1ccccc1C2	HCMV antiviral -75, Marburg entry inh inconclusive
CCN1CCN(c2ccc(Nc3ccnc4ccccc34)cc2)CC1	HCMV antiviral inconclusive, HCV inh 11µM (no result: Marburg entry inh, Lassa entry inh)
COc1ccccc1/C=C/c1onc(C)c1S(=O)(=O)N1CCC(C(=O)NC(C)C)CC1	none (no result: Marburg entry inh, Lassa entry inh)
CN1CCN(c2ccccc2NC(=O)c2sc3ccccc3c2Cl)CC1	HCV inh 12.6µM, Marburg entry inh inconclusive, Lassa entry inh inconclusive
Cc1cc(C)n(-c2cc(N3CCN(C(=O)c4cccc(Br)c4)CC3)ccc2[N+](=O)[O-])n1	HCV inh inconclusive, Marburg entry inh inconclusive, FMDV inh 14µM
Clc1ccccc1-c1nn2c(-c3ccncc3)nnc2s1	HCV inh inconclusive, Marburg entry inh 7.3µM, Lassa entry inh inconclusive (no result: HCMV antiviral)
Cn1c(CC(=O)Nc2ccccc2C(F)(F)F)c(Sc2ccccc2)c2ccccc21	Marburg entry inh inconclusive
CC1(C)CC(=O)c2cc(C(=O)O)c(=O)n(-c3ccccc3)c2C1	Marburg entry inh inconclusive
CC(=O)Nc1ccc(NC(=O)c2cc(-c3cc(C)cc(C)c3O)n[nH]2)cc1	HCMV antiviral inconclusive, HCV inh 8.9µM (no result: Marburg entry inh, Lassa entry inh)
CN=C1c2cc3cc(OC)ccc3n2CCN1Cc1ccccc1	Marburg entry inh 11.2µM, Lassa entry inh inconclusive
N#CC1=C(N)NC(SCc2ccc(Cl)cc2)=C(C#N)C12CCCCC2	HCV inh inconclusive, Marburg entry inh 11µM, Lassa entry inh inconclusive
COc1ccc(Cc2nnc(NC(=O)c3ccccc3Cl)s2)cc1OC	none (no result: Marburg entry inh, Lassa entry inh)
COc1cc(NC(=O)c2ccc(C(C)(C)C)cc2)c(OC)cc1NC(=O)CN1CCCCC1	HCMV antiviral inconclusive, Marburg entry inh inconclusive, Lassa entry inh 10µM, FMDV inh inconclusive
Cc1nn(-c2ccccc2)c(Cl)c1/C=C(\C#N)C(=O)NC(C)C	HCMV antiviral inconclusive, HCV inh inconclusive, FMDV inh 25.1µM
O=C(Nc1ccc(F)cc1F)C1CCN(S(=O)(=O)c2ccc3[nH]c(=O)ccc3c2)CC1	none (no result: HCV inh, Marburg entry inh)
COCC(C)n1c(-c2ccc3c(c2)NC(=O)CO3)csc1=Nc1ccc(OC(F)F)cc1 (centres undefined)	HCMV antiviral -88, HCV inh 10µM, Marburg entry inh inconclusive, Lassa entry inh inconclusive, FMDV inh 20µM
Cn1c(=O)c2[nH]c(CCCCCCCCc3nc4ccccc4[nH]3)nc2n(C)c1=O	HCMV antiviral -91.2, HCV inh inconclusive, Marburg entry inh inconclusive, Lassa entry inh 11.2µM, FMDV inh 12.6µM
CC1(C)CC(=O)C2=C(C1)NC(SCC(=O)Nc1ccccc1)=C(C#N)C21CCCCC1	HCV inh inconclusive, Marburg entry inh inconclusive, FMDV inh 28µM
CCc1cc(SC#N)cc(C)c1N	none (no result: Marburg entry inh, Lassa entry inh)
O=C(/C=C/c1ccnc2ccccc12)c1cccs1	HCV inh inconclusive, Marburg entry inh 3.2µM, Lassa entry inh inconclusive
O=S(=O)(Nc1cccc2ccccc12)c1ccccc1	none
CC(=O)Nc1ccc(NC(=S)NC(=O)/C=C/c2ccc(Cl)cc2)cc1	Marburg entry inh inconclusive
CCNC(=O)N(C)C[C@H]1N[C@@](C)(C(=O)OC)[C@H]2C(=O)N(C)C(=O)[C@@H]12	none (no result: Marburg entry inh, Lassa entry inh)
CCOC(=O)C1(CC2CCCCO2)CCN(C(=O)Nc2ccc(C(=O)OC)cc2)CC1 (centres undefined)	none (no result: Marburg entry inh, Lassa entry inh)
CS(=O)(=O)N1CC(=O)N2[C@@H](CO)[C@H](c3ccc(Br)cc3)[C@@H]2C1	none (no result: HCV inh, Marburg entry inh, Lassa entry inh, FMDV inh)
CNc1snc(C)c1C(=O)OCC(=O)c1cc(F)ccc1OC	FMDV inh inconclusive (no result: Marburg entry inh, Lassa entry inh)
COc1cc(CNc2ccc(N3CCCC3)cc2)ccc1OCc1ccccc1	HCV inh inconclusive, Marburg entry inh inconclusive
CN1CCN(S(=O)(=O)c2ccc([N+](=O)[O-])cc2)CC1	none (no result: Marburg entry inh, Lassa entry inh)
COc1cccc(-c2nn(C)c3sc(C(=O)NCc4ccc5c(c4)OCO5)cc23)c1	HCV inh 14µM (no result: Lassa entry inh)
CSc1nc(C(=O)NCc2nc(-c3cccc(NC(=O)c4ccccn4)c3)oc2C)cs1	none (no result: HCMV antiviral, HCV inh, Marburg entry inh, Lassa entry inh)
Cc1ccc(NC(=O)N2CCN(Cc3nc4ccc(C)cc4o3)CC2)c(Cl)c1	none (no result: HCV inh, Marburg entry inh)
CCn1cc(C(=O)NCC(OC)OC)c(=O)c2cc(S(=O)(=O)N(C)C3CCCCC3)ccc21	HCMV antiviral inconclusive (no result: Marburg entry inh, Lassa entry inh)
COc1ccc(OCC(O)CN(C2CCCCC2)C2CCCCC2)cc1 (centres undefined)	Marburg entry inh inconclusive, Lassa entry inh 15µM
CCOc1ccc(C(C)=O)cc1CN1C(=O)NC2(CCCCCC2)C1=O	Marburg entry inh inconclusive
Oc1ccc(C[C@H]2CNC(=S)N2CC2CCCN2C[C@H](Cc2ccc(O)cc2)N2C[C@H](Cc3ccc(O)cc3)N(CC3CCCCCC3)C2=S)cc1 (some centres undefined)	HCMV antiviral -67, HCV inh inconclusive, FMDV inh inconclusive (no result: Marburg entry inh, Lassa entry inh)
